In PubChem BioAssay:

Assay: RPMI8226 myeloma cell viability, profiling panel, resazurin fluorescence, basal, 24 h, PK04 Diversity Set (AID 1180);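 further: RPMI8826 multiple myeloma cell line at 5000 cells per well; test concentration not given here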
Conditions: higher = more signal

| SMILES | z-score |
| --- | --- |
| COCCOC(=O)N1C(=O)[C@@]2(c3cc(C#CCNC(N)=O)ccc31)[C@H](C(=O)N1CCc3cc(OC)c(OC)cc3C1)[C@H]1C(=O)O[C@H](c3ccccc3)[C@H](c3ccccc3)N1[C@@H]2c1ccc(OCCO)cc1 | 0.856 |
| CCOC(=O)C1=CC[C@@H](c2ccccc2)N(S(=O)(=O)c2ccc(C)cc2)[C@H]1C(=O)OCC | -0.904 |
| O=C(CS)NCCCCCCNC(=O)[C@@H]1C[C@@H]2C(=O)N3CCC[C@H]3C(=O)N2[C@@H]1c1ccc(O)cc1 | -0.449 |
| CCOC(=O)C1=CCC(c2ccc([N+](=O)[O-])cc2)N(S(=O)(=O)c2ccc(C)cc2)C1 (stereo not given) | -1.5 |
| COCCOC(=O)N1C(=O)[C@@]2(c3cc(C#CCNC(N)=O)ccc31)[C@H](c1ccc(O)cc1)N1[C@H](c3ccccc3)[C@H](c3ccccc3)OC(=O)[C@H]1[C@@H]2C(=O)Nc1nc2ccccc2s1 | 0.803 |
| O=c1cccc(CCc2ccccc2)o1 | -0.753 |
| O=C1N(CCS(=O)(=O)c2ccccc2)Cc2ccccc2[C@H]2OC(c3ccc(OCCCO)cc3)=N[C@@]12CCS(=O)(=O)c1ccccc1 | -0.124 |
| CN(C)C(=O)[C@@]1(CCC(=O)OC(C)(C)C)N=C(c2ccc(OCCCO)cc2)O[C@H]1c1ccccc1 | 0.276 |
| O=C1C2C=CC(C(O)c3ccc(-c4ccccc4)s3)N(n3cnnc3)C2C(=O)N1Cc1ccccc1 (stereo not given) | -0.259 |
| CC(C)C(O)C1C=CC2C(=O)N(c3ccccc3)C(=O)C2N1Nc1ccc(C#N)cc1 (stereo not given) | -0.47 |
| COC(=O)c1ccc(C(O)C2C=CC3C(=O)N(C)C(=O)C3N2NC(=O)OC(C)(C)C)o1 (stereo not given) | -0.212 |
| CCOC(=O)C1=C[C@@H](CC)N(S(=O)(=O)c2ccc(C)cc2)[C@H]1c1ccccc1 | -1.05 |
| COC(=O)[C@@]1(Cc2ccccc2)[C@H]2c3cc(C(=O)N(C)C)n(Cc4c(-c5ccccc5)noc4C)c3C[C@H]2CN1C(=O)c1ccccc1 | -2.93 |
| COCCOC(=O)N1C(=O)[C@@]2(c3cc(C#CCNC(N)=O)ccc31)[C@H](c1ccccc1OCCO)N1[C@H](c3ccccc3)[C@H](c3ccccc3)OC(=O)[C@H]1[C@@H]2C(N)=O | 0.138 |
| CC(C)N1C(=O)[C@@]2(c3ccc([N+](=O)[O-])cc3)CC(=O)N(CC34CC5CC(CC(C5)C3)C4)[C@@H]2c2ccc(CO)cc21 | -0.629 |
| CC(=O)NCCCC[C@@H]1NC(=O)[C@@H]2C[C@H](C(=O)NCCCCN(C)C)[C@H](c3ccc(O)cc3)N2C1=O | 1.15 |
| Cc1ccccc1C(O)C1C=CC2C(=O)N(C)C(=O)C2N1N1CCCCC1 (stereo not given) | -1.64 |
| CCOC(=O)C[C@H]1[C@H](OC(=O)c2ccc(C(=O)c3ccccc3)cc2)[C@@H](NC(=O)C2CCCCC2)c2cc(OCCCO)ccc2N1C(=O)c1ccccc1 | -0.125 |

| SMILES | z-score |
| --- | --- |
| COc1ccc([Si](C)(C)[C@@H]2[C@@H](CC(=O)N3CCC[C@H]3CO)O[C@]3(C(=O)N(C)c4c(Br)cc(C)cc43)[C@H]2C)cc1 | -0.128 |
| COC(=O)[C@@]1(Cc2ccc(F)cc2)[C@H]2c3cc(C(=O)N4CCCC4)n(Cc4cccc5ccccc45)c3C[C@H]2CN1C(=O)c1ccccc1 | -1.25 |
| C=CC(COC(C)=O)NS(=O)(=O)c1ccc(Br)cc1 (stereo not given) | 0.404 |
| CC(C)(C)OC(=O)CC[C@@]1(C(=O)O)N=C(c2ccc(OCCCO)cc2)O[C@@H]1c1ccccc1N=[N+]=[N-] | -0.105 |
| CCOC(=O)C1=CCC(c2ccc(C#N)cc2)N(S(=O)(=O)c2ccc(C)cc2)C1 (stereo not given) | -1.94 |
| O=C1OCCC=C[C@H]2OC34C=CCN(Cc5ccccc5)C(=O)[C@H]3N(CCCO)C(=O)[C@@H]4C12 (stereo not given in full) | 0.165 |
| O=C1OCC=C[C@H]2OC34C=CCN(c5ccc(Cl)cc5)C(=O)[C@H]3N(CCCCCCO)C(=O)[C@@H]4[C@@H]12 (stereo not given in full) | 1.01 |
| COC(=O)C(CC#Cc1ccc2c(c1)[C@]1(C(=O)N2)[C@H](c2ccc(OCCO)cc2)N2[C@H](c3ccccc3)[C@H](c3ccccc3)OC(=O)[C@H]2[C@@H]1C(=O)NC[C@H](O)c1ccccc1)C(=O)OC | -0.47 |
| CCOC(=O)C1=CC[C@@H](c2ccccc2Cl)N(S(=O)(=O)c2ccc(C)cc2)C1 | -1.37 |
| O=C1O[C@H](c2ccccc2)[C@H](c2ccccc2)N2[C@H]1[C@@H](C(=O)O)[C@]1(C(=O)Nc3ccc(C#CC4=CCCCC4)cc31)[C@H]2c1ccc(OCCO)cc1 | -0.219 |
| N#Cc1ccc(NN2C(C(O)c3ccc([N+](=O)[O-])cc3)C=CC3C(=O)N(c4ccccc4)C(=O)C32)cc1 (stereo not given) | -1.08 |
| C=C(CCCC)/C(=C/C[C@H](OC(C)=O)c1ccc(CO)o1)c1cnc2ccccc2c1 | 0.137 |
| O=C1OCCC=C[C@H]2OC34C=CCN(Cc5ccccc5)C(=O)[C@H]3N(CCCCCCO)C(=O)[C@@H]4C12 (stereo not given in full) | 0.183 |
| C[C@]1(C(=O)NCc2ccccc2)c2ccccc2C(=O)N(Cc2ccc(OC(F)(F)F)cc2)[C@H]1c1ccc(CO)cc1 | 1.19 |
| CC(C)NC(=O)[C@@]1(Cc2ccccc2I)c2ccccc2C(=O)N(Cc2ccccc2)[C@H]1c1ccc(CO)cc1 | -0.211 |
| O=C1N(CCS(=O)(=O)c2ccccc2)c2ccccc2C[C@@]12COC(c1ccc(OCCCO)cc1)=N2 | -0.816 |
| CC1CC/C=C\[C@H]2OC34C=CCN(Cc5ccccc5)C(=O)[C@H]3N(CCCCCO)C(=O)[C@@H]4C2C(=O)O1 (stereo not given in full) | 0.461 |
